# Measurements: PubChem BioAssay (Tox21)
# Several values for one entry are separate records, joined by “and”; a condition that tells them apart may be missing. Equal entries are not always repeated. Records with an inconclusive call do not appear. Entries that show only a call come without a potency. A structure can be active in one record and inactive in another. Activity calls are given as the source filed them. Calls follow the shape of the dose curve; as a rule, active = well fitted cell-killing curve with a large enough effect in the repeat runs; inconclusive = weak or mixed curves; inactive = no such curve, though single readings can be large or run the other way.
# Test: qHTS assay to identify small molecule antagonists of the peroxisome proliferator-activated receptor delta (PPARd) signaling pathway - cell viability counter screen (AID 743213); also: nearly all actives have a fitted effect of over 50% in size
# Details: PPARd-bla HEK293H viability, CellTiter-Glo luminescence, 17 h; series mostly up to 62 µM; viability change, negative = cytotoxic: at the top concentration
# Text: U.S. Tox21 Program National Center for Advancing Translational Sciences [NCATS] NIH Chemical Genomics Center [NCGC] U.S. Environmental Protection Agency [EPA] National Institutes of Environmental Health Sciences [NIEHS] National Toxicology Program [NTP] U.S. Food and Drug Administration [FDA] Tox21 Assay Overview: The peroxisome proliferator-activated receptors (PPARs) are lipid-activated transcription factors of the nuclear receptor superfamily with three distinct subtypes namely PPAR alpha, PPAR delta (PPARd) and PPAR gamma. All these subtypes heterodimerizes with Retinoid X receptor (RXR) and have different physiological functions. […] To identify the compounds that inhibit PPAR-delta signaling, GeneBLAzer PPAR delta UAS-bla HEK293H cell line (Invitrogen, Carlsbad, CA, USA) containing a beta-lactamase reporter gene under the control of an Upstream Activator Sequence (UAS) was used to screen the Tox21 compound library. The cytotoxicity of the Tox21 compound library against the PPARd-bla cell line was tested in parallel by measuring the cell viability using CellTiter-Glo assay (Promega, Madison, WI) in the same wells.
# Tox21 Assay Protocol Summary: PPARd-bla cells were dispensed at 3000 cells/5uL/well in 1536-well black wall/clear bottom plates using a Multidrop Combi (Thermo Fisher Scientific, Waltham, MA) dispenser. After the assay plates were incubated at 37 C and 5% CO2 for 5 h, 23 nL of compounds dissolved in DMSO, positive controls or DMSO only was transferred to the assay plate by a Pintool station (Kalypsys, San Diego, CA), followed by addition of 1ul L165041 (300 nM, final concentration in the wells). The assay plates were incubated at 37 C for 17 h, and then 1 uL of LiveBLAzerTM B/G FRET substrate was added using a Bioraptr Flying Reagent Dispenser (FRD) workstation (Beckman Coulter, Indianapolis, IN, USA). The assay plates were incubated at room temperature for 2 h and fluorescence intensity was measured by an Envision plate reader (PerkinElmer, Shelton, CT). For cell viability readout that measures cytotoxicity, 3 ul/well of CellTiter-Glo reagent was added into the assay plates using a Bioraptr FRD. After 30 min incubation at room temperature, the luminescence intensity in the plates was measured using a ViewLux plate reader (PerkinElmer).
# Potency is read from the fitted curve at half-maximal effect.
Structure (SMILES),Potency,"viability change, negative = cytotoxic"
Nc1ccc([N+](=O)[O-])cc1N,inactive,–
CC1(C)C(C(=O)OC(C#N)c2cccc(Oc3ccccc3)c2)C1(C)C (stereo not given),–,3.3% [at 80.4 µM] (inactive)
[CH3][Sn]([Cl])([Cl])[Cl],inactive,–
CC(C)=CC1C(C(=O)OCN2C(=O)C3=C(CCCC3)C2=O)C1(C)C (stereo not given),inactive,–
COP(=S)(OC)Oc1ccc(Sc2ccc(OP(=S)(OC)OC)cc2)cc1,inactive,–
Cc1ccc(N=CN(C)C=Nc2ccc(C)cc2C)c(C)c1,24.5 µM (active),–
C=CC(=O)OCC(CC)(COC(=O)C=C)COC(=O)C=C,13.8 µM (active),–
CCOC(=O)c1ccccc1N,–,-1.03% (inactive)
CNC(=O)Oc1cccc2c1OC(C)(C)C2,inactive,–
ClC(Cl)(Cl)Br,inactive,–
CCOP(=O)(O)OCC (tested in a mixture with another compound),inactive and 19.3 µM (active),–
S=c1[nH]c2ccccc2[nH]1,inactive,–
Cl,inactive,–
CSc1nc(NC(C)C)nc(NC(C)C)n1,–,5.14% (inactive)
CC(C)(O)C#N,inactive,–
c1ccc2c(c1)Nc1ccccc1S2,–,-6.38% (inactive)
CCC[CH2][Sn]([Cl])([CH2]CCC)[CH2]CCC,778 nM (active) and 1.95 µM (active),–
O=S(=O)(O)C(F)(F)C(F)(F)C(F)(F)C(F)(F)C(F)(F)C(F)(F)C(F)(F)C(F)(F)F,26.2 µM (active) and 43.6 µM (active),–
O=[N+]([O-])/N=C1\NCCN1Cc1ccc(Cl)nc1,inactive,–
C=C(C)C#N,–,-3.32% [at 80.4 µM] (inactive)

Structure (SMILES),Potency,"viability change, negative = cytotoxic"
Cn1c(-c2ccccc2)cc(-c2ccccc2)[n+]1C,inactive,–
O=C(O)CF,inactive,–
Cc1cccc(N=Nc2ccc(N(C)C)cc2)c1,inactive,–
C[C@]12CCC(=O)C=C1CC[C@@H]1[C@@H]2CC[C@@]2(C)[C@H]1CC[C@]2(C)O,inactive,–
CCC/C=N/O,inactive,–
CCCCOC(=O)COC(=O)c1ccccc1C(=O)OCCCC,inactive,–
Clc1cccc(Cl)c1,inactive,–
CC(C)=CC1C(C(=O)OCc2cccc(Oc3ccccc3)c2)C1(C)C (stereo not given),inactive,–
Clc1ccc(C(Cl)(Cl)Cl)cc1,inactive,–
CCOP(=S)(OCC)SCn1c(=O)oc2cc(Cl)ccc21,inactive,–
CNC(=O)CSP(=S)(OC)OC,–,7.3% [at 80.4 µM] (inactive)
C[N+](C)(C)CC(=O)O,inactive,–
O=P(OCCCl)(OCCCl)OCCCl,inactive,–
CN(C)P(=O)(N(C)C)N(C)C,–,-19.3% (inactive)
CC(C)(c1ccccc1)c1ccc(O)c(C(C)(C)c2ccccc2)c1,34.3 µM (active) and 43.6 µM (active),–
C[N+](C)(C)C,inactive,–
N#CCCCCC#N,inactive,–
COc1ccc(C=O)cc1OC,inactive,–
Nc1ccc2ccccc2c1,–,9.51% (inactive)
CCCCCCCC[N+](C)(CCCCCCCC)CCCCCCCC,3.88 µM (active) and 2.46 µM (active) and 5.49 µM (active),–
